CHX counter: Cycloheximide Counterscreen for Small Molecule Inhibitors of Shiga Toxin. cell reporter, cycloheximide protein synthesis inhibition counterscreen. AID 2314, 2010. hit rate 12% among 300,000. max response, %; in the data active = max response mostly above about 13%, no sharp cut-off; inactive = mostly below about 14%; note: read at 38.3 µM for the half of the compounds with a filed dose
Pf growth 48h: Primary qHTS for delayed death inhibitors of the malarial parasite plastid, 48 hour incubation. P. falciparum luciferase growth in erythrocytes, 48 h. Potency, µM (doses to about 28.7 µM), actives largely listed as inhibitors. hit rate 5.9% among 310,000. AID 504832, 2011; active = well fitted inhibition curve with a large enough effect; inconclusive = small, poorly fitted or top-dose-only effect, or another doubt; inactive = no such curve, though single readings can be large or run the other way
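Luciferase-expressing parasites in RBCs, 2% Hct / 0.1% parasitemia final; RPMI 1640 + 0.5% Albumax; 37 C, 5% CO2, one generation; luminescence read-out, lower signal = inhibition.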
NS1 inh: qHTS Assay for Inhibitors of Influenza NS1 Protein Function. Potency, µM (titrated, usually from 46.1 µM). hit rate 0.4% among 270,000. AID 2326, 2010; note: actives are rising curves; nearly all actives have a fitted effect of over 50% in size
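Recovery from NS1-induced slow growth read by OD600 in budding yeast switched to galactose assay medium (pH 6.0, -URA) at 1:100 dilution. Compound 23 nl per well; the matching strain lacking NS1 serves as control.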
Pf growth 96h: Primary qHTS for delayed death inhibitors of the malarial parasite plastid, 96 hour incubation | hit rate 6.9% among 320,000 | P. falciparum luciferase reporter growth, 96 h | AID 504834, 2011 | Potency, µM (highest dose often 28.7 µM), usual class: inhibitors; active = well fitted inhibition curve with a large enough effect; inconclusive = small, poorly fitted or top-dose-only effect, or another doubt; inactive = no such curve, though single readings can be large or run the other way
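Readout is luminescence from an integrated firefly luciferase in P. falciparum. Red cells, 2% hematocrit and 0.05% parasitemia final, were cultured with compound through two parasite generations (96 hours) at 37 C, 5% CO2.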
Shiga toxin inh: A qHTS for Small Molecule Inhibitors of Shiga Toxin; Vero cells, Shiga toxin protein synthesis inhibition reporter; inhibition, % at 38.7 µM; hit rate 9.2% among 290,000; in the data active = inhibition mostly above about 28%, no sharp cut-off; inactive = mostly below about 43%
SARS PLP yeast: qHTS of Yeast-based Assay for SARS-CoV PLP; AID 485353, 2010; S. cerevisiae expressing SARS-CoV PLpro, growth rescue; Potency, µM (titrated, usually from 32.9 µM), usual class: activators; hit rate 0.19% among 330,000; note: nearly all actives have a fitted effect of over 55% in size
Numbers stand for hits; - = inactive; ? = inconclusive; . = not tested or not shown; [ ] = remark or other dose. Shown are actives, neighbours in structure and some others; about 21% of the full set was active somewhere. Unless noted, calls come from the whole dose curve.

SMILES	CHX counter	Pf growth 48h	NS1 inh	Pf growth 96h	Shiga toxin inh	SARS PLP yeast
COc1ccc(/C=C2\Sc3ccc(C(=O)NCC4CCCO4)cc3N(C)C2=O)cc1 (configuration not stated)	12	?	-	?	-	-
CCN(CCn1cccn1)C(=O)c1cc(COc2ccc(F)cc2Cl)on1	-	-	-	?	-	-
O=C1N(c2ccccc2)C[C@@H]2C[C@@H](c3cccs3)N3CCC[C@@]123	-	?	-	?	-	-
COCCOCCn1c(CCCO)nc2ccccc21	-	-	-	-	-	-
O=C(Nc1cnc2ccccc2c1)C1COc2ccccc2O1 (configuration not stated)	31	-	-	-	80	-
COC(=O)CSc1nc(NC(C)(C)C)nc(N(C)C)n1	33	-	.	?	-	-
Cc1[nH]c2ccccc2c1/C=N/Nc1cccc(C(=O)O)c1	61	-	-	-	128	-
CSc1nnc(-c2cc[n+](C)cc2)n1CCO	-	-	-	-	-	-
Cc1ccc(NC(=O)c2ccoc2C)cc1C	40.2	-	-	-	106.8	-
COc1ccccc1C(=O)Nc1nnc(S(=O)(=O)N2CCOCC2)s1	14.0	-	-	-	-	-
CCN(CC)S(=O)(=O)c1ccc2[nH]c(=O)cc(C(=O)Nc3cccc(C(C)=O)c3)c2c1	-	?	.	?	-	-
COc1ccc(CNC(=O)c2cc(-c3cccs3)on2)cc1	19	-	-	.	-	-
C[C@@H]1CCCCCCCCC(=O)OCCN(C(=O)OC(C)(C)C)[C@H](C)CCCCCCCCC(=O)OCCN(C(=O)OC(C)(C)C)[C@H](C)CCCCCCCCC(=O)OCCN1C(=O)OC(C)(C)C	.	.	.	.	.	-
Cc1nnc(NC(=O)C2=COCCO2)s1	.	-	.	-	.	-
Fc1cccc(F)c1/C=N/Nc1ccccn1	50.0	-	.	-	95.5	-
CCCS(=O)(=O)c1nc(S(=O)(=O)c2ccc(C)cc2)c(NCc2ccco2)s1	-	12µM	-	?	-	-
Cc1ccc(Nc2nc3nonc3[nH]c2=O)cc1C	35.8	-	-	5.22µM	108.3	-
CN(Cc1cn(-c2ccccc2)nc1-c1ccc2c(c1)OCO2)Cc1nccn1C	-	12µM	-	-	-	-
CN(C(=O)COc1ccccc1C(=O)NCCc1ccccc1)c1ccccc1	30.4	-	-	-	70.5	-
O=C(/C=C/c1cn(-c2ccccc2)nc1-c1cccnc1)c1ccco1	25	?	-	-	-	-
COc1ccc(OC)c(N(CC(=O)N2CCOCC2)S(C)(=O)=O)c1	-	-	-	?	-	-
CN(Cc1ccccc1)C(=O)CN1CCN(C(c2ccccc2)c2ccccc2)CC1	-	-[5.75 µM]	-	10µM	-	-
COc1cc(OC)cc(C(=O)N=c2sc3ccccc3n2C)c1	29	-	.	-	33	-
CC1CCCC(NC(=O)CCNC(=O)c2ccccc2Cl)C1C (configuration not stated)	.	-	.	-	.	-
COc1ccc(C(=O)Cn2c3ccccc3n3nc(CCC(=O)O)c(=O)nc23)cc1OC	-	.	-	?	-	-
SMILES	CHX counter	Pf growth 48h	NS1 inh	Pf growth 96h	Shiga toxin inh	SARS PLP yeast
COc1cc(NS(=O)(=O)c2ccc(C(=O)O)cc2)c2nc(C)ccc2c1	-	.	.	.	-	.
CC(=C\c1ccccc1)/C=C1/SC(=S)N(CCCC(=O)O)C1=O	-	8.3µM	-	?	-	-
CN(C)CC(CCC(CN(C)C)C(=O)c1ccccc1)C(=O)c1ccccc1 (configuration not stated)	-	6.6µM	-	13µM	-	-
COc1ccc(NC(=O)C2CC(=O)N(Cc3ccco3)C2)cc1Cl (configuration not stated)	.	-	.	-	.	-
CCCn1nnc(NC(=O)/C=C/c2ccco2)n1	-	-	-	-	-	-
Nc1nc(C(=O)N2CCOCC2)nn1C(=O)c1ccc(Cl)cc1	-	-	-	10µM	-	-
Cc1ccc(CNC(=O)[C@H](C)N2C(=O)N3CCc4c([nH]c5ccccc45)[C@@]3(C)C2=O)cc1	-	?	-	-	-	-
COc1ccc(C(CNC(=O)C(CCSC)NC(=O)c2ccccc2Cl)N2CCOCC2)cc1 (configuration not stated)	.	-	.	-	.	-
Cc1ccc(NC(=O)CC2NCCNC2=O)cc1Cl (configuration not stated)	-	-	-	-	-	-
O=c1c(Cc2ccc(F)cc2)c(O)ccn1CCc1ccccn1	-	-	-	-	-	-
COc1cccc(CN(C)C(=O)C2CCC(=O)N(Cc3cccc(F)c3)C2)c1 (configuration not stated)	-	-	-	?	-	-
O=C(CSc1nc(-c2ccc(F)cc2)cs1)NCC1CCCO1 (configuration not stated)	.	.	.	.	.	-
CCCn1c(=O)c2sccc2n2c(CCCC(=O)NCc3ccco3)nnc12	-	?	-	15µM	-	?
CCOC(=O)c1sc(NC(=O)CSc2ncccn2)nc1C	-	-	-	13.1µM	41.3	-
CNc1nc(N)c(C(=O)Nc2cc(C)on2)s1	30.1	-	.	-	88.2	-
COc1ccc(OC)c(NCc2cccn2-c2nnc(N3CCC(C)CC3)s2)c1	31.3	.	.	.	68.7	.
COC(=O)Oc1ccc(/C=C/C(=O)OC(C)C)cc1OC(=O)OC	29.9	-	-	-	-	-
O=C(c1ccccc1Oc1ccccc1)N1CCN(c2ccccc2F)CC1	-	.	-	?	-	-
COc1ccc(/C=C2\CCc3ccccc3C2=O)cc1O	21.6	-	-	-	42.2	-
O=c1c2c(ncn2C2CCCC2)n(Cc2ccccc2)c(=O)n1CCOc1ccccc1	-	17µM	-	?	-	-
COc1cc(-c2noc(-c3cccs3)n2)cc(OC)c1OC	-	?	-	?	-	-
Cc1cccc(OCCCC(=O)Nc2ccc(S(=O)(=O)Nc3ncccn3)cc2)c1C	-	-	-	2.1µM	-	-
O=C(Nc1cccnc1)NC1CCCCC1	-	?	.	-	-	-
c1cc(Nc2cccc3nccnc23)c2nccnc2c1	-	-	-	-	-	-
N=C1SCC(=O)N1/N=C/c1ccccc1	23.6	-	.	?	53.1	-
COc1cccc(N2CCN(C(=O)c3ccc(CS(=O)c4ccc(C)cc4)o3)CC2)c1 (configuration not stated)	-	-	-	?	-	-
O=C(Nc1ccc(N2CCN(Cc3ccccc3)CC2)cc1)c1ncn[nH]1	-	5.9µM	-	.	-	-
O=C1OCc2ccc(NC(=O)c3ccccc3C(=O)O)cc21	34	-	-	-	58	-

Assay outcomes (PubChem BioAssay)
